Cruzain inh Det = cruzain (T. cruzi) inhibition with detergent | Potency, µM, actives largely listed as inhibitors | actives 0.43% (n = 200,000) | purified cruzain, Z-FR-AMC fluorescence, 0.01% Triton; also: nearly all actives have a fitted effect of over 40% in size
Target sequence (P25779 123-467 limits assumed): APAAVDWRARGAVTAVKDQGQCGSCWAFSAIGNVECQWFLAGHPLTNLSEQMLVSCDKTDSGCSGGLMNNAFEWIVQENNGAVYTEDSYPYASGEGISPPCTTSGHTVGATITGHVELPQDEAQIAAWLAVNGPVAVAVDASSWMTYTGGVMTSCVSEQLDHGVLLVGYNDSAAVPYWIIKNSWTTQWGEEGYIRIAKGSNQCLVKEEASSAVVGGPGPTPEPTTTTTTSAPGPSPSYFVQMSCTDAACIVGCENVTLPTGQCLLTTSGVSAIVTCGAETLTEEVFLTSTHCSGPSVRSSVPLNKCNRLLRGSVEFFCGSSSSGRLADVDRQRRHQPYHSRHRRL
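Sodium acetate buffer (100 mM, pH 5.5) containing 5 mM DTT and 0.01% Triton X-100 hosted 1.5 nM cruzain and test compound for 15 min at room temperature. Cleavage of 2 uM Z-FR-AMC was then tracked by fluorescence.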
Cruzain inh noDet = cruzain (T. cruzi) inhibition without detergent; purified cruzain, Z-FR-AMC fluorescence, no detergent; actives 2.3% (n = 200,000); P25779; Potency, µM, actives largely listed as inhibitors; also: nearly all actives have a fitted effect of over 40% in size
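Purified cruzain at 1.5 nM, pre-incubated 15 min with compound at room temperature in 100 mM sodium acetate pH 5.5, 5 mM DTT, 0.00005% Triton X-100. Reaction started with 2 uM Z-FR-AMC; AMC fluorescence increase over 60 s gives rate.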
Numbers stand for hits. An excerpt weighted towards active compounds, which were near 2.4% of everything screened. Calls follow the shape of the dose curve; as a rule, active = well fitted curve in the direction sought with a large enough effect; inconclusive = small, poorly fitted or top-dose-only effect, or another doubt; inactive = no such curve, though single readings can be large; an effect the other way counts as inactive or inconclusive.

O=C(CSc1ccc(C(F)(F)F)cc1[N+](=O)[O-])Nc1ccc2ccccc2c1 was read as Cruzain inh Det inactive and Cruzain inh noDet 13µM.
Screening CCOc1ccc(/C=C/C(=O)c2ccc(-c3ccccc3)cc2)cc1 returned Cruzain inh Det inactive and Cruzain inh noDet inactive.
O=C(c1cc(-c2cccs2)nc2ccccc12)N1CCN(S(=O)(=O)c2ccccc2)CC1 was read as Cruzain inh Det inactive and Cruzain inh noDet inconclusive.
For COc1cc(/C=C(\C#N)c2nc3ccc(C)cc3[nH]2)c([N+](=O)[O-])cc1OC the results were Cruzain inh Det inactive and Cruzain inh noDet inconclusive.
Cc1ccc(CNC(=O)C2CCCN(S(=O)(=O)c3cccc4nsnc34)C2)cc1 (configuration not stated) was read as Cruzain inh Det inactive and Cruzain inh noDet inactive.
`Cc1ccc2c(c1)N(C(=O)C1CCN(S(=O)(=O)c3c(C)noc3/C=C/c3ccccc3F)CC1)CCO2` gave Cruzain inh Det inactive and Cruzain inh noDet 13µM.
For O=C(Nc1nc2ccc(SC(F)F)cc2s1)c1ccc2c(c1)S(=O)(=O)c1ccccc1C2=O the results were Cruzain inh Det inactive and Cruzain inh noDet 5µM.
For COc1ccc(/C=N/N=C2/NC(=O)C(c3ccccc3)(c3ccccc3)S2)cc1 the results were Cruzain inh Det inactive and Cruzain inh noDet 3.16µM.
For Cc1ccc(-c2nnc(Nc3cccc(O)c3)c3ccccc23)cc1S(=O)(=O)N1CCCCC1 the results were Cruzain inh Det inactive and Cruzain inh noDet inactive.
`Oc1c(/C=N/Nc2cccc3cccnc23)ccc2ccccc12` gave Cruzain inh Det inactive and Cruzain inh noDet 31.6µM.
Screening CCOC(=O)c1cc(-c2ccccc2)n(-c2cccc(C(=O)Nc3ccc(OC)cc3)c2)c1C returned Cruzain inh Det inactive and Cruzain inh noDet 25µM.
`O=C(CSc1nc2ccccc2[nH]1)N1c2ccccc2Sc2ccccc21` gave Cruzain inh Det inactive and Cruzain inh noDet inactive.
`CSc1ccc(C(=O)Nc2ccc(-c3nc4ccccc4s3)c(O)c2)cc1` gave Cruzain inh Det inactive and Cruzain inh noDet inactive.
`O=C(/C=C1\NC2(CCCC2)Cc2ccccc21)C(=O)N/N=C/c1ccccc1O` gave Cruzain inh Det inactive and Cruzain inh noDet 25.1µM.
COc1ccccc1CNC(=O)c1cc2c(s1)-c1ccccc1OC2 was read as Cruzain inh Det inactive and Cruzain inh noDet inactive.
`CCOC(=O)c1cc(-c2ccccc2)n(-c2cccc(C(=O)Nc3cccc(F)c3)c2)c1C` gave Cruzain inh Det inactive and Cruzain inh noDet 10µM.
`N#Cc1c(NC(=O)CSc2nc(-c3ccccc3)cc(C(F)(F)F)n2)sc2c1CCC2` gave Cruzain inh Det inactive and Cruzain inh noDet inconclusive.
CCOC(=O)c1ccc(NC(=O)CCC(=O)N2Cc3ccccc3Oc3ncccc32)cc1 was read as Cruzain inh Det inactive and Cruzain inh noDet inactive.
COc1ccc(/C=N/NC(=O)c2nc(Cl)c(Cl)c(N)c2Cl)cc1COc1ccccc1F was read as Cruzain inh Det inactive and Cruzain inh noDet inactive.
`O=S(=O)(c1ccc(F)cc1)c1nc(-c2ccco2)oc1Nc1ccc(F)cc1` gave Cruzain inh Det inactive and Cruzain inh noDet inconclusive.
Screening CN(Cc1c(O)ccc2c1oc(=O)c1ccccc12)C1CCCCC1 returned Cruzain inh Det inactive and Cruzain inh noDet inactive.
O=C1N/C(=C/c2ccco2)C(=O)N1Cc1ccccc1F was read as Cruzain inh Det inactive and Cruzain inh noDet inactive.
`Cc1cccn2c(=O)c3cc(C(=O)NCC4CCCO4)c(=N)n(CCN4CCOCC4)c3nc12` (configuration not stated) gave Cruzain inh Det inactive and Cruzain inh noDet inactive.
CN1C(=O)C2(SCC(=O)N2c2ccc(F)cc2)c2ccccc21 (configuration not stated) was read as Cruzain inh Det inactive and Cruzain inh noDet inactive.
COc1ccc(OC)c(C(=O)c2ccc(C(=O)Nc3cccc4ccccc34)cc2)c1 was read as Cruzain inh Det inactive and Cruzain inh noDet 25µM.
Screening O=C(CNC(=O)c1ccc([N+](=O)[O-])cc1)N/N=C\c1ccc(OC(=O)c2ccccc2)cc1 returned Cruzain inh Det inactive and Cruzain inh noDet 7.94µM.
For COc1cc(C(=O)Nc2ccc(Oc3ncnc4sc(-c5ccccc5)cc34)cc2)cc(OC)c1OC the results were Cruzain inh Det inactive and Cruzain inh noDet inactive.
CCOC(=O)c1c(C)[nH]c(C(=O)COC(=O)CNC(=O)c2ccccc2Cl)c1C was read as Cruzain inh Det 11µM and Cruzain inh noDet 13µM.
Screening O=c1oc2c(CN3CCOCC3)c(O)ccc2c2c1CCCC2 returned Cruzain inh Det 28µM and Cruzain inh noDet inconclusive.
For CC(=O)CSc1nc(N)c(C#N)c(-c2cccs2)c1C#N the results were Cruzain inh Det inactive and Cruzain inh noDet inactive.
For CCCOc1cc(N(CC)CC)ccc1/C=C(/C#N)c1nc2ccc(C)cc2[nH]1 the results were Cruzain inh Det inactive and Cruzain inh noDet 20µM.
`CCOc1ccc(NC(=O)c2ccc3c(c2)c(C)c(C)n3Cc2ccc(F)cc2)cc1` gave Cruzain inh Det inactive and Cruzain inh noDet 25.1µM.
COc1ccc(Cn2c(=O)c3ccccc3n3c(-c4ccc(C)cc4)nnc23)cc1 was read as Cruzain inh Det inactive and Cruzain inh noDet inactive.
Cc1ccc(C)c(NC(=O)Cn2c(-c3nonc3N)nc3ccccc32)c1 was read as Cruzain inh Det inactive and Cruzain inh noDet inactive.
CCOC(=O)c1cc(-c2ccccc2)n(CCC(=O)Nc2nc3c(C)cccc3s2)c1C was read as Cruzain inh Det inactive and Cruzain inh noDet inconclusive.
O=C(Nc1ccc(-c2nc3ccccc3o2)c(O)c1)c1ccccc1 was read as Cruzain inh Det inactive and Cruzain inh noDet inactive.
`CC(C)CC(=O)Nc1cc([N+](=O)[O-])ccc1Cl` gave Cruzain inh Det inactive and Cruzain inh noDet inactive.
`COc1cc(/C=C(\C#N)C(N)=O)cc(CSc2nc3ccccc3s2)c1O` gave Cruzain inh Det inactive and Cruzain inh noDet inactive.
`Cc1cccc(CC2C(=O)Nc3ccccc32)c1` (configuration not stated) gave Cruzain inh Det inactive and Cruzain inh noDet inactive.
Screening O=C(Cn1cnc2c(cnn2-c2ccc(Cl)cc2)c1=O)NC1CCCCC1 returned Cruzain inh Det inactive and Cruzain inh noDet 10µM.
`CC(C)=CCOc1ccc(/C=C/C(=O)c2ccc(OCC=C(C)C)cc2OCC(=O)O)cc1` gave Cruzain inh Det 20µM and Cruzain inh noDet inconclusive.
Screening CCc1cccc(C)c1NC(=O)CSc1nc(-c2ccccc2F)nc2nc[nH]c12 returned Cruzain inh Det inactive and Cruzain inh noDet inconclusive.
For COc1ccc(C)cc1NS(=O)(=O)c1ccc2c(c1)[C@H]1C=CC[C@H]1[C@@H](c1cccc(Cl)c1)N2 the results were Cruzain inh Det inactive and Cruzain inh noDet inconclusive.
Screening Cc1nn(-c2ccccc2)c(Cl)c1/C=C1/C(=N)N2N=C(C(C)C)SC2=NC1=O returned Cruzain inh Det inactive and Cruzain inh noDet inconclusive.
Screening COCC(=O)N1CCC2(CC1)CCN(c1ccc(-c3ccccc3)cc1)CC2 returned Cruzain inh Det inactive and Cruzain inh noDet inconclusive.
COc1cccc(-n2cc(C(=O)Nc3cc(C)c(Cl)cc3OC)c3ccccc3c2=O)c1 was read as Cruzain inh Det inactive and Cruzain inh noDet inactive.

Screens (PubChem)
